Screens deposited in PubChem by The Scripps Research Institute Molecular Screening Center.
FBW7 activator – human FBW7 E3 ligase activation, primary screen; normalized activity (activation), % at 26.1 µM; AlphaScreen FBW7–phospho-cyclin E peptide binding, activator screen; 650,000 compounds, 0.13% hits; Q969H0; in the data active = normalized activity above about 1.9%;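 note: purified mutant Fbw7 with reduced substrate affinity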
GPR151 activ – activators of human GPR151 | Q8TDV0 | PathHunter beta-arrestin GPR151 cells, luminescence | activation, % at 11.2 µM | 650,000 compounds, 1% hits | AID 1508602; in the data active = activation above about 4.9%;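 note: 0% = median of compound wells and 100% = cells with positive control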
TEAD-YAP inh – TEAD-YAP interaction inhibition; HEK-TIYL cells, TEAD-Gal4/YAP UAS-luciferase luminescence; inhibition, % at 9.12 µM; 640,000 compounds, 1.4% hits; in the data active = inhibition above about 32%;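 note: 0% = median of test compound wells and 100% = reference inhibitor wells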
MITF inh – blocks human microphthalmia-associated transcription factor. AID 1259374. inhibition, % at 2.6 µM. AlphaScreen MITF homodimerization, bead proximity signal. O75030. 650,000 compounds, 0.91% hits; in the data active = inhibition above about 50%;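 note: 0% = vehicle wells with protein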
Target sequence (O75030 whole entry, looked up): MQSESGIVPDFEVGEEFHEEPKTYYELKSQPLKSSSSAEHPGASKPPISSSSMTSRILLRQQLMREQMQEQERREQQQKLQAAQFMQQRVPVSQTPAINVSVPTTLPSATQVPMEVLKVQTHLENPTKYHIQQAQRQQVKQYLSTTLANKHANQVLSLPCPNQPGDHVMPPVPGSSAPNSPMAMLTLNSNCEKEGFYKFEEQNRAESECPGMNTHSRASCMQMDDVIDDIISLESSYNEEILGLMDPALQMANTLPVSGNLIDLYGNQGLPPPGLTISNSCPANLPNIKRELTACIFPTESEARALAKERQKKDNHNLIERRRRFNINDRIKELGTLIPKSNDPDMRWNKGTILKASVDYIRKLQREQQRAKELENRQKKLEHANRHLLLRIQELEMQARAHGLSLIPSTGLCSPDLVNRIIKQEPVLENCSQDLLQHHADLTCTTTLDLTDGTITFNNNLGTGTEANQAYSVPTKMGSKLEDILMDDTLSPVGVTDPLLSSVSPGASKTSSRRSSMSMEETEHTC
GPR151 conf act – confirmation of human GPR151 activators; shares compounds with GPR151 activ; GPR151 PathHunter beta-arrestin cells, luminescence, 90 min; % of EA-reagent control over plate median; activation, % at 11.2 µM; 6,700 tested, under 10 active; AID 1508609;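 active = mean percent activation across replicates above the confirmation screen cutoff of 4.91%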
GPR119 ag – GPR119 activation, counter-screen for GPR151 activators; shares compounds with GPR151 activ; GPR119 PathHunter beta-arrestin cells, luminescence, 90 min; 0 = compound-well median, 100 = enzyme-acceptor control; activation, % at 11.2 µM; 6,700 compounds, 0.3% hits;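 active = mean percent activation in the counterscreen above 29.09%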;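 note: counterscreen on off-target GPR119 to flag nonselective hits from the GPR151 activator screen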
* hit, by the source's call; . = not tested or not shown. Sampled rows, rich in hits. Any-hit rate of the full collection: about 3.5%.

SMILES	FBW7 activator	GPR151 activ	TEAD-YAP inh	MITF inh	GPR151 conf act	GPR119 ag
Cc1ccc(Oc2cccc(NC(=O)c3cccc4ccccc34)c2)nn1	0.1	5.6*	4.4	8.7	0.1	-9.7
COc1ccc(C(C)=O)cc1CSc1nc2ccccc2c(=O)n1NC(=O)c1ccccc1	-0.1	-1.3	-14.9	7.2	.	.
N#C/C(=C\c1ccc(-c2ccccc2C#N)o1)C(N)=S	0.0	6.0*	1.2	-0.2	0.1	1.5
O=c1cc(Nc2cccc([N+](=O)[O-])c2)c2ccccc2o1	0.8	-0.9	-1.9	19.6	.	.
O=C(O)c1ccc(Nn2c(=S)[nH]c3ccccc3c2=O)cc1	0.0	5.0*	-0.5	5.5	-0.5	-11.7
CC(C)(C)n1nc2c(c1NC(=O)c1c(F)cccc1F)CSC2	0.1	7.6*	7.0	42.5	-0.8	-6.8
COc1cccc(CNc2cccc(F)c2)c1OC	0.0	-0.5	2.4	14.9	.	.
CCN(CC)C(=O)c1sc(NC(=O)c2ccc(F)cc2)c(C(=O)OC)c1C	0.0	5.1*	1.2	-7.7	-0.5	-8.1
CC1CCN(C(=O)Nc2ccc(F)cc2)CC1	0.0	7.2*	-19.3	-5.0	-0.3	-4.0
Cc1cccc(C2CC(=O)Nc3cc4c(cc32)OCO4)c1 (stereo unspecified)	0.2	-1.2	17.8	7.6	.	.
CNc1cc([N+](=O)[O-])ccc1N/C=C\C(=O)c1ccc(OC)cc1OC	0.0	5.8*	-19.8	15.8	0.3	-1.4
Cc1ccccc1C1NC(=S)NC2=C1C(=O)CC(C)(C)C2 (stereo unspecified)	0.0	-1.0	7.1	17.9	.	.
Cc1cc2c(cc1S(=O)(=O)Nc1ccccc1Br)OCCN2C	0.1	9.7*	3.1	8.5	0.1	1.9
CN1CCC(N(C(=O)c2ccc(C(F)(F)F)cc2)C2CCN(C)CC2)CC1	0.0	6.2*	-7.3	-4.2	-0.6	-12.4
CCOC(=O)C(C(=O)Nc1ccccc1OC)C1CCCCC1 (stereo unspecified)	-0.1	5.1*	2.7	4.3	0.1	-3.5
CCOc1ccc(NC(=O)CC2(c3ccc(OC)cc3)C(=O)c3ccccc3C2=O)cc1	0.5	5.4*	12.4	13.1	1.6	5.3
O=c1ccn([C@@H]2O[C@H](COP(=O)(O)OP(=O)(O)O)[C@@H](O)[C@H]2O)c(=O)[nH]1	0.1	5.1*	0.1	19.1	-0.6	-1.9
CCC(=O)Nc1ccc(Oc2ccc3c(c2)C(=O)NC3=O)cc1	0.0	0.8	-1.8	-12.6	.	.
CCOC(=O)c1c(NC(=O)c2ccccc2F)sc(C(=O)Nc2ccccc2C)c1C	-0.1	7.9*	-5.2	2.9	1.4	12.5
CC1CCN(c2cc(NCCO)c3c4c(onc24)-c2ccccc2C3=O)CC1	-0.4	-0.8	4.9	38.3	.	.
C/C(=N\Nc1ccc(C(F)(F)F)cn1)c1ccncc1	-0.2	6.4*	-28.1	-5.0	0.0	-8.2
C=CCN1C(=O)/C(=C/c2ccco2)S/C1=N/S(=O)(=O)c1cccs1	0.0	2.4	-16.8	1.0	.	.
Cc1ccccc1C(NC(=O)C1CCN(C(=O)c2ccno2)CC1)c1ccccn1 (stereo unspecified)	0.2	-0.2	-2.2	11.0	.	.
O=CN1CCn2c3c(c(=O)c4cc(C5CCCCC5)ccc42)CCC31 (stereo unspecified)	-0.2	7.3*	-13.5	11.4	-0.3	-5.5
CCCN1C(=O)/C(=C/c2ccc(C)o2)SC1=S	-0.3	4.9	0.5	-3.3	.	.
SMILES	FBW7 activator	GPR151 activ	TEAD-YAP inh	MITF inh	GPR151 conf act	GPR119 ag
Cc1cc(-c2csc(NC3CCCC3)n2)c(C)n1-c1c(C)n(C)n(-c2ccccc2)c1=O	0.4	-1.6	3.3	13.3	.	.
CCc1ccccc1NC(=O)CCC(=O)OCC(=O)c1ccc(C)cc1	0.2	-2.2	1.0	11.1	.	.
NN1C(=O)c2cccc3cc(O)cc(c23)C1=O	-0.1	-1.6	-15.6	18.1	.	.
C=CCC1(CC=C)CCCN1C(=O)CC1C(=O)NCCN1CCc1ccccc1 (stereo unspecified)	0.0	0.2	4.0	19.8	.	.
CC(=O)[C@@H]1[C@H]2C3COC(O3)C(=O)[C@@H]2[C@H]2C=Cc3ccccc3N21 (stereo partly specified)	-0.1	-1.1	4.7	12.8	.	.
CN(Cc1ccon1)C(=O)CC1C(=O)NCCN1Cc1ccc(-c2ccccc2)cc1 (stereo unspecified)	0.1	-1.1	6.1	14.9	.	.
CSc1cccc(NC(=S)N(Cc2ccccc2)Cc2cccs2)c1	0.5	6.5*	-4.8	4.8	0.1	9.0
CC(C)C(=O)Nc1cc(=O)n(C)c(=O)n1C	-0.1	2.5	0.8	-9.9	.	.
CCc1cccc(NC(=O)CCS(=O)(=O)c2ccc3c(c2)CC(C)N3C(=O)C2CC2)c1 (stereo unspecified)	0.0	6.2*	11.7	7.9	0.7	-5.9
COc1ccc(CNc2c3c(nc4nncn24)CCC3)cc1	-0.3	7.3*	-3.3	-7.5	-1.2	-14.3
O=C(NCc1cccs1)c1ccc(OCc2ccc3ccccc3n2)cc1	0.0	0.4	-20.1	3.9	.	.
CC(Sc1nnc(N)s1)C(=O)Nc1nccs1 (stereo unspecified)	-0.1	2.4	-9.9	8.0	.	.
COc1ccc(NC(=O)Cn2c(=O)oc3cc(S(=O)(=O)N4CCCC4)ccc32)cc1	0.1	5.0*	14.2	5.4	0.3	-2.1
CC1=C(C(=O)Nc2ccc(F)cc2)C(c2ccc(N(C)C)cc2)C2=C(CC(C)(C)CC2=O)N1 (stereo unspecified)	0.0	5.6*	-33.8	14.5	-0.1	4.1
Cc1cc(C)cc(C(=O)Nc2sc(C)c(C)c2C(N)=O)c1	-0.5	-1.6	-59.5	-2.2	.	.
Cc1ccc(NC(=O)c2ccc(F)cc2C)cc1	-0.3	5.3*	-20.9	2.9	0.0	-2.7
Cc1ccc(-n2nc3c(c2NC(=O)c2ccc([N+](=O)[O-])cc2)CS(=O)(=O)C3)c(C)c1	0.6	-0.1	3.6	11.1	.	.
Cc1ccc2oc(-c3ccc(NC(=O)C4CCCN4C(=O)OCc4ccccc4)cc3O)nc2c1 (stereo unspecified)	0.0	-0.9	-12.3	-0.3	.	.
O=C(NCc1ccco1)/C(=C/c1ccccc1)NC(=O)c1cccc(Br)c1	-0.1	5.2*	7.9	-4.7	-0.7	-10.4
COC(=O)C(Sc1c(O)cc(C)oc1=O)(C(F)(F)F)C(F)(F)F	-1.3	-0.2	-9.9	5.4	.	.
CCOc1ccccc1CN1CCN(Cc2ccc(C)cc2)CC1CCO (stereo unspecified)	0.0	3.2	-4.8	8.5	.	.
